According to PubChem BioAssay (Tox21):
Results filed as inconclusive are left out. The source made the active and inactive calls. Unless noted, the call rests on the fitted dose curve; in most records, active means well fitted curve in the direction sought with a large enough effect in the repeat runs; inconclusive means weak or mixed curves; inactive means no such curve, though single readings can be large; an effect the other way counts as inactive or inconclusive.

Columns and labels:
[1] = qHTS assay to identify aromatase inhibitors - cell viability counter screen (AID 743084);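 further: cells stimulated with testosterone during compound exposure; nearly all actives have a fitted effect of over 55% in size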
[2] = target: Aryl hydrocarbon receptor (Homo sapiens) (UniProt P35869); assay: qHTS assay to identify small molecule that activate the aryl hydrocarbon receptor (AhR) signaling pathway (AID 743085); further: nearly all actives have a fitted effect of over 15% in size; further: potency means the concentration at half of the fitted maximal effect;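 on activation: HG2L7.5c1 human HepG2 liver cells with stably integrated DRE-driven firefly reporter; series mostly up to about 70 µM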
Sequence of Aryl hydrocarbon receptor (Homo sapiens) (P35869 whole entry, looked up): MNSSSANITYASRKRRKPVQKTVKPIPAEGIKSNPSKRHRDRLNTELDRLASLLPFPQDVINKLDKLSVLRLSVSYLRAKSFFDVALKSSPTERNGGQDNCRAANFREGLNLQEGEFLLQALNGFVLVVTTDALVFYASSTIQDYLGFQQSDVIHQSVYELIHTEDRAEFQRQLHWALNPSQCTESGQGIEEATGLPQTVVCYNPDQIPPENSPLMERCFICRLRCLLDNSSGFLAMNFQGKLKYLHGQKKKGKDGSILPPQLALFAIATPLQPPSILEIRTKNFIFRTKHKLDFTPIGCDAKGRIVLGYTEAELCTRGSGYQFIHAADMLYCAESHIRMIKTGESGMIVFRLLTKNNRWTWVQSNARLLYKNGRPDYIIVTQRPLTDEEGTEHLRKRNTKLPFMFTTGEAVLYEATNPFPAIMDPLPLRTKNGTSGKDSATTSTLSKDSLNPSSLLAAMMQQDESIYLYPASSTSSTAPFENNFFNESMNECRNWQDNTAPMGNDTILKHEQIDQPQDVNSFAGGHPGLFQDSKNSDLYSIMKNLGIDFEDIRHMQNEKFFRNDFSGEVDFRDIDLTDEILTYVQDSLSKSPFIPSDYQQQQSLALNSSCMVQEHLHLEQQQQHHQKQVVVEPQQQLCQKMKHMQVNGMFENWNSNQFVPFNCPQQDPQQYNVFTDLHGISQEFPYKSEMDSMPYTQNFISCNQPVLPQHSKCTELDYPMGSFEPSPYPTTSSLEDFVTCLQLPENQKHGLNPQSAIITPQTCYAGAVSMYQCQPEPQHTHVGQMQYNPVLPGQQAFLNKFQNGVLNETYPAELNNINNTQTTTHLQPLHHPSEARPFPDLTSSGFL
Method in brief: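 24 h compound exposure, 37C, HepG2-derived HG2L7.5c1 cells with DRE-responsive luciferase. Readouts: fluorescence viability, then luminescence at room temperature after 30 min.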

[3] = qHTS assay to identify small molecule that activate the aryl hydrocarbon receptor (AhR) signaling pathway - cell viability counter screen (AID 743086);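 further: HepG2 liver cells carrying the AhR DRE luciferase reporter; series mostly up to about 70 µM; nearly all actives have a fitted effect of over 45% in size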
Method in brief: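 HepG2-AhR-luc (HG2L7.5c1) cells, 4000/well, treated 24 h at 37 C with compound; viability measured as CellTiter-Fluor fluorescence after 30 min in the same wells as the luciferase read.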

[4] = target: Peroxisome proliferator-activated receptor gamma (Homo sapiens) (UniProt P37231); assay: qHTS assay to identify small molecule agonists of the peroxisome proliferator-activated receptor gamma (PPARg) signaling pathway (AID 743094; active means well fitted activation curve with a large enough effect in the signal ratio in the repeat runs, not every such curve was filed as active; the % refers to the signal ratio)
Sequence of Peroxisome proliferator-activated receptor gamma (Homo sapiens) (P37231 whole entry, looked up): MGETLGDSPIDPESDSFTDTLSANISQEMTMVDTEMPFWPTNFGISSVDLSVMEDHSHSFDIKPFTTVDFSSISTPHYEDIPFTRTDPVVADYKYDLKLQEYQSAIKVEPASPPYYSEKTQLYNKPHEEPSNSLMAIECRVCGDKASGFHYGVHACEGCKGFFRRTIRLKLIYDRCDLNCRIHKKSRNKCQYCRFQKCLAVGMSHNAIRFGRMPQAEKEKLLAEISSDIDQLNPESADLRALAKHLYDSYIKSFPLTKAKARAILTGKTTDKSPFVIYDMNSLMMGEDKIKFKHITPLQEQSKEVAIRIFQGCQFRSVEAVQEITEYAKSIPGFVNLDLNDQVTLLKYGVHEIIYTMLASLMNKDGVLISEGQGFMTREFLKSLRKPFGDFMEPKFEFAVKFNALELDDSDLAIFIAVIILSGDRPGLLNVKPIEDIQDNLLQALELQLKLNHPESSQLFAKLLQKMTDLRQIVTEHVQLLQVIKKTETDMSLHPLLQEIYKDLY
Method in brief: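 Beta-lactamase FRET fluorescence was the read-out after a 1 h room-temperature substrate step, following 17 h compound treatment at 37C of HEK293H cells expressing a UAS-driven bla reporter responsive to PPARg.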

[5] = qHTS assay to identify small molecule antagonists of the peroxisome proliferator-activated receptor gamma (PPARg) signaling pathway - cell viability counter screen (AID 743194); further: nearly all actives have a fitted effect of over 55% in size
Method in brief: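 Cytotoxicity counter screen in PPARg-bla HEK293H cells, same wells as reporter assay. Compounds plus 50 nM rosiglitazone (final) for 17 h at 37 C, then viability read by CellTiter-Glo luminescence.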

[6] = qHTS assay for small molecule agonists of the antioxidant response element (ARE) signaling pathway (AID 743202; active means well fitted activation curve with a large enough effect in the signal ratio in the repeat runs, not every such curve was filed as active; the % refers to the signal ratio)
Method in brief: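 ARE-bla HepG2 cells (beta-lactamase reporter under the antioxidant response element), plated 5 hours, then exposed to compounds 16 hours at 37 C. LiveBLAzer B/G FRET substrate added for 2 hours at room temperature; fluorescence intensity read.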

[7] = qHTS assay for small molecule agonists of the antioxidant response element (ARE) signaling pathway - cell viability counter screen (AID 743203; calls by dose curve; further: nearly all actives have a fitted effect of over 55% in size)
Method in brief: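 HepG2 cells carrying ARE-driven beta-lactamase; 2,000 cells/well; 5 hrs plating; compound pinned from DMSO; 16 hrs 37C/5% CO2; CellTiter-Glo added; 30 min RT; luminescence.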

[8] = qHTS assay for small molecule activators of the heat shock response signaling pathway - cell viability counter screen (AID 743209); further: nearly all actives have a fitted effect of over 50% in size
Method in brief: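 Luminescence from CellTiter-Glo, added after the beta-lactamase FRET read, gave the viability signal. Cells were HSE-bla HeLa treated with DMSO-dissolved compounds for 5 h at 37 C following overnight plating.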

[9] = qHTS assay for small molecule activators of the heat shock response signaling pathway (AID 743210; active means well fitted activation curve with a large enough effect in the signal ratio in the repeat runs, with a control signal flat, not every such curve was filed as active; the % refers to the signal ratio; further: series mostly up to about 63 µM)
Method in brief: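 HSE-bla HeLa cells (beta-lactamase reporter under heat shock response elements), plated overnight, then exposed to compounds 5 h at 37 C; LiveBLAzer B/G FRET substrate added, 2.5 h at room temperature, fluorescence intensity read.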

[10] = qHTS assay to identify small molecule agonists of the peroxisome proliferator-activated receptor delta (PPARd) signaling pathway - cell viability counter screen (AID 743211); further: nearly all actives have a fitted effect of over 55% in size
Method in brief: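 Luminescent ATP viability assay (CellTiter-Glo, 30 min RT) in UAS-bla HEK293H cells carrying the PPAR delta reporter construct, 3000 cells/well, after a 17 h compound treatment at 37 C.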

[11] = target: Peroxisome proliferator-activated receptor delta (Homo sapiens) (UniProt Q03181); assay: qHTS assay to identify small molecule agonists of the peroxisome proliferator-activated receptor delta (PPARd) signaling pathway (AID 743212; calls by dose curve)
Sequence of Peroxisome proliferator-activated receptor delta (Homo sapiens) (Q03181 whole entry, looked up): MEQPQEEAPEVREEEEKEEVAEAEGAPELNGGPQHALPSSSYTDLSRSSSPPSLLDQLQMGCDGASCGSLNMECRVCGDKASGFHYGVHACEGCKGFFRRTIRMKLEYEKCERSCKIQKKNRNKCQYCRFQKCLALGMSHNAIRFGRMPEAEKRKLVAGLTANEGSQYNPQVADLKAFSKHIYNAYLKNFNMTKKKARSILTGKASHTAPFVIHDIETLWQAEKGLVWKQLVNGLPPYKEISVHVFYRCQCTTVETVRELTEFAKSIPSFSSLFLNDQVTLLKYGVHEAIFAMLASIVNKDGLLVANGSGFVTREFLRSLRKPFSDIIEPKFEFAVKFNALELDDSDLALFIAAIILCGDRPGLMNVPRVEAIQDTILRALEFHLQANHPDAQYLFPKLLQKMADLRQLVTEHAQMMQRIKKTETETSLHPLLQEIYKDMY
Method in brief: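 GeneBLAzer UAS-bla HEK293H cells carrying a PPARδ construct were exposed to compounds at 37 °C. Beta-lactamase activity was read by FRET fluorescence after 2 h at room temperature with LiveBLAzer B/G substrate.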

[12] = target: Peroxisome proliferator-activated receptor delta (Homo sapiens) (UniProt Q03181); assay: qHTS assay to identify small molecule antagonists of the peroxisome proliferator-activated receptor delta (PPARd) signaling pathway (AID 743215; active means well fitted inhibition curve with a large enough effect in the signal ratio in the repeat runs, not every such curve was filed as active; the % refers to the signal ratio;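 further: cells stimulated with agonist L165041 at 300 nM final during compound exposure; series mostly up to about 62 µM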)
Method in brief: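 Read-out is beta-lactamase FRET fluorescence, measured 2 h after substrate addition at room temperature. Beforehand, UAS-bla HEK293H cells carrying the PPARd reporter were exposed to compounds with L165041 at 300 nM final for 17 h at 37 C.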

[13] = qHTS assay to identify small molecule agonists of the farnesoid-X-receptor (FXR) signaling pathway - cell viability counter screen (AID 743218); further: nearly all actives have a fitted effect of over 45% in size
Method in brief: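 HEK 293T FXR-bla cells; 5 h pre-incubation, 16 h compound exposure at 37 C; LiveBLAzer substrate 2 h RT, then CellTiter-Glo 30 min RT, luminescence.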

[14] = target: Bile acid receptor (Homo sapiens) (UniProt Q96RI1); assay: qHTS assay to identify small molecule agonists of the farnesoid-X-receptor (FXR) signaling pathway (AID 743220; active means well fitted activation curve with a large enough effect in the signal ratio in the repeat runs, not every such curve was filed as active; the % refers to the signal ratio; further: potency means the concentration at half of the fitted maximal effect)
Sequence of Bile acid receptor (Homo sapiens) (Q96RI1 whole entry, looked up): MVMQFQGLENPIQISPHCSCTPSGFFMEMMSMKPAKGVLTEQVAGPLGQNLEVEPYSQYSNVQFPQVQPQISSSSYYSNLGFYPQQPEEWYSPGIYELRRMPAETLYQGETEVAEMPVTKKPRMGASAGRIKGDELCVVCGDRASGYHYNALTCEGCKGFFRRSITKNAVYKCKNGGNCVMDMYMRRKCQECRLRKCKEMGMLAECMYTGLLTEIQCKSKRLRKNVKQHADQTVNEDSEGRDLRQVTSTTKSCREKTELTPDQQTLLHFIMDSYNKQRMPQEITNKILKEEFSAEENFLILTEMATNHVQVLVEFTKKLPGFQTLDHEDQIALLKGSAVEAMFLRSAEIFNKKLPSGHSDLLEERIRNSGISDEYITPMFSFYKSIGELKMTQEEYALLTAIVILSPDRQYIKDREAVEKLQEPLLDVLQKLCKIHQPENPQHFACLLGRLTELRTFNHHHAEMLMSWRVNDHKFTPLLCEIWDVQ
Method in brief: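 Beta-lactamase reporter under UAS control in GeneBLAzer FXR HEK 293T cells (5000/well) measured with LiveBLAzer FRET substrate after 2 h at room temperature. Compound exposure lasted 16 h at 37C.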

[15] = qHTS assay to identify small molecule antagonists of the farnesoid-X-receptor (FXR) signaling pathway - cell viability counter screen (AID 743221; active means well fitted cell-killing curve with a large enough effect in the repeat runs, not every such curve was filed as active; further: nearly all actives have a fitted effect of over 50% in size)
Method in brief: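 In GeneBLAzer FXR-UAS-bla HEK 293T cells stimulated with 50 uM chenodeoxycholic acid (final), compounds acted for 16 h at 37 C. Viability was assessed afterwards by CellTiter-Glo luminescence.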

[16] = target: Peroxisome proliferator-activated receptor gamma (Homo sapiens) (UniProt P37231); assay: qHTS assay to identify small molecule antagonists of the peroxisome proliferator-activated receptor gamma (PPARg) signaling pathway (AID 743191; calls by dose curve; further: series mostly up to about 63 µM; nearly all actives have a fitted effect of over 30% in size)
Method in brief: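 GeneBLAzer PPARg UAS-bla HEK293H cells, 5 h post-plating, exposed to compounds 17 h at 37C. LiveBLAzer B/G FRET substrate added for 1 h at room temperature; beta-lactamase reporter read by fluorescence intensity.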

[17] = qHTS assay to identify small molecule antagonists of the peroxisome proliferator-activated receptor delta (PPARd) signaling pathway - cell viability counter screen (AID 743213); further: nearly all actives have a fitted effect of over 50% in size
Method in brief: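 CellTiter-Glo was added to PPARd-bla HEK293H wells following 17 h compound treatment in the presence of 300 nM L165041. Luminescence was recorded after 30 min at room temperature.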

[18] = target: Vitamin D3 receptor (Homo sapiens) (UniProt P11473); assay: qHTS assay to identify small molecule agonists of the vitamin D receptor (VDR) signaling pathway (AID 743222; calls by dose curve)
Sequence of Vitamin D3 receptor (Homo sapiens) (P11473 whole entry, looked up): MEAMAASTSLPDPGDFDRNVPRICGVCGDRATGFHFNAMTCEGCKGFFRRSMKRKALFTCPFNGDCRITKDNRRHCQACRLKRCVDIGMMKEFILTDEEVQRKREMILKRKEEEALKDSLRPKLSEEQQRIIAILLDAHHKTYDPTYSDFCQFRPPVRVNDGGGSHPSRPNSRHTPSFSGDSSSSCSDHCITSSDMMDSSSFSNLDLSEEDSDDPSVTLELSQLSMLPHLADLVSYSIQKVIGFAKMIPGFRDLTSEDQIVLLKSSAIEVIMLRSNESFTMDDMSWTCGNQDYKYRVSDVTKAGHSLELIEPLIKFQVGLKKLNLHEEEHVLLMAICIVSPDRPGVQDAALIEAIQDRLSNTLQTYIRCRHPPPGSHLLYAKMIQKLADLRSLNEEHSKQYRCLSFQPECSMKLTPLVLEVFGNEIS
Method in brief: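 VDR-bla cells, 2,000/well; 4 h preincubation 37C; cpd (DMSO) 16 h; LiveBLAzer B/G substrate 2 h RT; fluorescence intensity read.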

[19] = target: Vitamin D3 receptor (Homo sapiens) (UniProt P11473); assay: qHTS assay to identify small molecule antagonists of the vitamin D receptor (VDR) signaling pathway (AID 743223; active means well fitted inhibition curve with a large enough effect in the signal ratio in the repeat runs, not every such curve was filed as active; the % refers to the signal ratio)
Method in brief: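 Agonist 1alpha,25-dihydroxyvitamin D3 (3 nM in well) was added with each compound to VDR-bla cells preincubated 4 h. Cells stood 16 h at 37C, then FRET substrate 2 h at room temperature; fluorescence intensity recorded.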

[20] = target: Bile acid receptor (Homo sapiens) (UniProt Q96RI1); assay: qHTS assay to identify small molecule antagonists of the farnesoid-X-receptor (FXR) signaling pathway (AID 743217; active means well fitted inhibition curve with a large enough effect in the signal ratio in the repeat runs, not every such curve was filed as active; the % refers to the signal ratio)
Method in brief: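 HEK 293T FXR-UAS-bla, 5000 cells/well; compound + CDCA 50 uM final; 16 h, 37 °C; B/G FRET substrate 2 h RT; fluorescence.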

Measured: Potency

COc1ccc(Br)c(C)c1
not listed: [16] | [17] | [18] | [19] | [20]
inactive: all other assays above

CCCCNC1CC(C)(C)NC(C)(C)C1
not listed: [5] | [7] | [14] | [20]
inactive: all other assays above

CCCCCCCCCCCCCC
not listed: [6] | [11] | [12] | [14] | [15] | [16] | [20]
inactive: all other assays above

COc1ccc2c(c1)C(=O)N(CCc1ccc(S(=O)(=O)NC(=O)NC3CCCCC3)cc1)C(=O)C2(C)C
active: [14] 26.6 µM
not listed: [6] | [9] | [10] | [16] | [18] | [20]
inactive: all other assays above

CN(C)C(=O)CNC(=O)Cc1ccccc1
not listed: [5] | [11] | [12] | [13] | [14] | [17] | [19] | [20]
inactive: all other assays above

COc1ccc(-c2cc(=O)c3c(O)cc(O[C@@H]4O[C@H](CO[C@@H]5O[C@@H](C)[C@H](O)[C@@H](O)[C@H]5O)[C@@H](O)[C@H](O)[C@H]4O)cc3o2)cc1O
active: [2] 29.8 µM
not listed: [6] | [14] | [16] | [20]
inactive: all other assays above

C=C(C)C(=O)OCCNC(C)(C)C
not listed: [5] | [6] | [11] | [12] | [14] | [20]
inactive: all other assays above

CCOC(=O)c1ncn2c1CN(C)C(=O)c1cc(F)ccc1-2
not listed: [5] | [7] | [10] | [11] | [12] | [14] | [18] | [20]
inactive: all other assays above

CCC(CC)CO
not listed: [5] | [10] | [11] | [13] | [14] | [20]
inactive: all other assays above

CCOc1cc(NC(C)=O)ccc1C(=O)OC
not listed: [5] | [7] | [10] | [13] | [18] | [19]
inactive: all other assays above

CC(C)(C)c1cc(CCC(=O)NN)cc(C(C)(C)C)c1O
not listed: [5] | [7] | [12] | [14] | [15] | [16] | [20]
inactive: all other assays above

COc1cc(NS(=O)(=O)c2ccc(N)cc2)nc(OC)n1
not listed: [5] | [6] | [14] | [20]
inactive: all other assays above

CC(C)=O
not listed: [5] | [12] | [13] | [14] | [16] | [17] | [20]
inactive: all other assays above

CCOC(=O)c1ccc(OC(=O)CCCCCN=C(N)N)cc1
inactive: [1] | [2] | [3] | [4] | [16] | [6] | [8] | [9] | [11] | [15]
